Source: PubChem (several laboratories)
A selection: hits, their analogues and other compounds. The true share with any hit is near 4.1%.
FBA Mtb inh: inhibitors of M. tuberculosis fructose-bisphosphate aldolase; inhibition, % at 1 µM; AID 588726; actives 2.3% (n = 360,000); purified M. tuberculosis FBA, fluorescence read-out; in the data active = inhibition above about 27%
Target sequence (P9WQA3 whole entry, looked up): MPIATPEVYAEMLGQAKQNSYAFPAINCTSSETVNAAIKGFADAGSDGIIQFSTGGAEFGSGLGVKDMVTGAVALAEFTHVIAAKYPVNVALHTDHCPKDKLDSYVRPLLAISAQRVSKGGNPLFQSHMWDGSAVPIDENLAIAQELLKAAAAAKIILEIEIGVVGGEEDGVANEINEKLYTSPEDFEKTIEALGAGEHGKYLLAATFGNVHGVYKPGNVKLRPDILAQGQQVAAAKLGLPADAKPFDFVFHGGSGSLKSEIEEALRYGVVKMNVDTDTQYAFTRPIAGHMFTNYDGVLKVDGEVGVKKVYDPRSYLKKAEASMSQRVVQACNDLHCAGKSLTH
UGM FP inh: Mtb UDP-galactopyranose mutase inhibition; P9WIQ1; purified UGM, fluorescence polarization probe displacement; inhibition, % at 10 µM; actives 0.06% (n = 320,000); AID 504406; in the data active = inhibition above about 10%, passing the limit was not always enough
RecA splice inh: blocks M. tuberculosis RecA intein splicing. actives 0.75% (n = 290,000). P9WHJ3. inhibition, % (test concentration not listed). cell-free RecA intein splicing, fluorescence; in the data active = inhibition above about 30%
Vc quorum ag: quorum light induction in luxS cqsA deficient V. cholerae. V. cholerae BH1578 lux reporter, luminescence, 6 h. activation, % at 18.7 µM. actives 0.16% (n = 350,000). AID 588436; in the data active = activation mostly above about 9.7%, no sharp cut-off
GDH-TPI counter: inhibits GDH-TPI coupling enzymes, artifact for Mtb FBA screen. GDH-TPI coupled enzyme counterscreen, NADH absorbance. inhibition, % at 4.8 µM. actives 1.2% (n = 360,000); in the data active = inhibition above about 30%
Rv3671c inh: Rv3671c (M. tuberculosis) protease inhibition; P9WHR9; inhibition, % at 5.96 µM; actives 0.048% (n = 320,000); in the data active = inhibition above about 38%;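 note: extracellular domain of Rv3671c used as enzyme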
Numbers stand for hits; n = inactive; x = not tested or not shown; + = active, no number.

SMILES	FBA Mtb inh	UGM FP inh	RecA splice inh	Vc quorum ag	GDH-TPI counter	Rv3671c inh
COc1ccc(C(O)c2ncc(-c3ccc(Cl)cc3)[nH]2)cc1 (centres undefined)	n	x	x	n	n	x
Cc1noc(/C=C/N(C)C)c1S(=O)(=O)N1CCCC(C(=O)NC2CCCCC2)C1 (centres undefined)	n	n	n	n	57.9	n
Cc1c(C(=O)N/N=C/c2ccc(N3CCOCC3)cc2)nc2ccccn12	n	n	x	n	31	n
O=C(/C=C/c1ccco1)Nc1nnc(-c2ccco2)s1	n	n	n	n	n	n
CC(C)c1ccc(NC(=O)C2=CC=CN3CCS(=O)(=O)N=C23)cc1	n	x	x	n	n	x
CCOC(=O)CN1N=C(/C=C/c2ccc(OCC)cc2)CCC1=O	n	n	n	n	34	n
CC(C)(C)OC(=O)c1c(N)n(Cc2ccco2)c2nc3ccccc3nc12	114	n	n	n	n	n
NS(=O)(=O)c1ccc(CCNc2ccn3nc(-c4cccc(C(F)(F)F)c4)cc3n2)cc1	n	x	x	n	n	x
CCN(CC)c1ccc(C2NC(=O)c3ccccc3N2)cc1 (centres undefined)	n	x	x	n	n	x
COc1cc2c(cc1OC)-c1cc(NC3CCCCCC3)nc(=O)n1CC2	n	n	n	n	31	n
CC1=C(C#N)c2nc(N)c(C#N)c(C)c2/C1=C\c1ccc(C)cc1	x	n	33.2	x	x	n
O=C(O)c1ccc(-c2ccc(/C=N/Nc3ccc([N+](=O)[O-])cc3)o2)cc1	n	n	n	n	52	n
O=C(Nc1cccc(C(F)(F)F)c1)C1Cc2c(-c3ccccc3)ccnc2O1 (centres undefined)	n	x	x	n	n	x
Cn1c2ccccc2c(=O)c2cc(NCCCN3CCOCC3)ccc21	+	n	x	n	n	n
Cc1ccc(C2C3=C(CC(C)(C)CC3=O)N(CCN3CCOCC3)C3=C2C(=O)CC(C)(C)C3)cc1	29	n	n	n	n	n
COc1ccc(/C=C/C(=O)Nc2ccccc2C(=O)N2CCCC2)cc1	n	n	n	n	36	n
Cc1ccc(-c2nc(C#N)c(NCC3CCCO3)o2)cc1 (centres undefined)	179.7	n	n	n	n	n
O=C(NCc1ccco1)C1CCCN(c2nnc(-n3cccc3)s2)C1 (centres undefined)	n	n	n	n	n	n
CC(Oc1ccc2c3c(c(=O)oc2c1)CCC3)C(=O)NC1CCN(Cc2ccccc2)CC1 (centres undefined)	n	n	n	n	n	n
Cc1ccc(C2c3[nH]c4ccccc4c3C[C@H]3C(=O)N(c4ccccc4C(=O)N4CCC[C@H]4C(=O)O)C(=O)N23)cc1 (some centres undefined)	n	n	n	n	n	n
COc1ccc2[nH]c3c(=O)n(/N=C/[C@H]4C(C)C=C(C)CC4C)c(=O)[nH]c3c2c1 (some centres undefined)	155.8	n	n	n	n	n
N#C/C(=C(/O)c1ccc([N+](=O)[O-])o1)c1nc2ccccc2[nH]1	n	n	n	35	n	n
N=c1c(C(=O)NCCc2ccccc2)cc2c(=O)n3ccccc3nc2n1CCCN1CCOCC1	145	n	x	n	n	n
COc1cc2c(cc1OC)C(C)=NC1(CCCCC1)C2	186	n	n	n	n	n
CC(C)c1ccc(/C=N\NC(=O)c2ccc(Cn3cccn3)o2)cc1	n	n	n	n	n	n
SMILES	FBA Mtb inh	UGM FP inh	RecA splice inh	Vc quorum ag	GDH-TPI counter	Rv3671c inh
CC(=O)N(C)C[C@H]1Oc2ncc(Br)cc2C(=O)N([C@H](C)CO)C[C@@H]1C	n	x	x	n	n	x
Cc1ccc(C(=O)NCC(=O)N2CCC(Cc3ccccc3)CC2)cc1	n	n	n	n	n	n
CNC(=O)c1ccc(Nc2nnc(-c3ccc(C(N)=O)cc3)c3ccccc23)cc1	n	n	n	n	39	n
COc1ccc2nc(NC(=O)c3sc4nc(C)cc(C)c4c3N)sc2c1	n	n	n	n	n	n
COc1ccc2sc(-c3ccc(N(C)C)cc3)c(C#CC(C)(C)O)c2c1	+	n	x	n	n	n
CCOc1cccc(-c2c(C(=O)N/N=C(\C)c3cccs3)nnn2-c2nonc2N)c1	n	n	n	n	n	n
CCOc1ccc(S(=O)(=O)Nc2ccc(C(=O)NCC3CCCO3)cc2)cc1 (centres undefined)	n	n	n	n	n	n
O=C1N=C(N2CCc3ccccc3C2)S/C1=C\c1cccc(O)c1	n	n	n	n	32	n
Cc1cc(C)cc(N(CC(=O)Nc2ccc(-c3nc4ccc(C)cc4s3)cc2)S(C)(=O)=O)c1	n	n	n	n	n	n
CC(=O)Oc1ccc2c(C)cc(=O)oc2c1	+	n	n	n	n	n
O=C(O)c1ccc(N/N=C/c2c(F)cccc2Cl)cc1	n	n	n	n	38	n
CCCCCn1c(=NC(=O)c2cccnc2)c(C#N)cc2c(=O)n3cccc(C)c3nc21	116	n	n	n	n	n
O=C(OCCOc1cccc(Cl)c1)c1cc(S(=O)(=O)N2CCCCC2)ccc1N1CCOCC1	n	n	n	n	n	n
CCOC(=O)Cc1c(C)nc2c(-c3ccc(Cl)cc3)c[nH]n2c1=O	56	n	n	n	n	n
CC1(C)Cc2c(sc3c2C(=O)NC(c2cccnc2)N3)CO1 (centres undefined)	n	n	n	n	n	n
CC(NC(=O)/C(C#N)=C/c1ccc(C(=O)O)cc1)c1ccccc1 (centres undefined)	n	n	n	n	38.3	n
CCN(CC(=O)Nc1ccc(NC(C)=O)cc1)C(=O)c1cccc2ccccc12	n	n	x	n	n	n
COC(=O)C(C)Oc1ccc2c3c(c(=O)oc2c1)CCCCC3 (centres undefined)	146	n	n	n	n	n
Cc1noc(/C=C/N(C)C)c1S(=O)(=O)N1CCCC(C(=O)NCc2ccccc2Cl)C1 (centres undefined)	n	n	x	n	31.6	n
CC(C)CN(Cc1c(O)ccc2c3c(c(=O)oc12)CCC3)CC(C)C	+	n	n	n	n	n
CC(C)COC(=O)N(C)C[C@H]1OCc2cnnn2CCCC(=O)N([C@H](C)CO)C[C@@H]1C	n	x	x	n	n	x
O=C(CCc1ccccc1)Nc1ccccc1C(=O)NCc1ccco1	n	n	n	n	n	n
Cc1ccc(S(=O)(=O)Nc2ccc(OCC(=O)N3CCOCC3)cc2)c(C)c1NS(C)(=O)=O	n	n	x	n	n	n
CCOc1cc(/C=N/Nc2nnc(C)n2N)ccc1O	n	n	n	n	n	n
CN(C(=O)c1ccno1)c1nnc(-c2ccccn2)s1	+	n	n	n	n	n
SMILES	FBA Mtb inh	UGM FP inh	RecA splice inh	Vc quorum ag	GDH-TPI counter	Rv3671c inh
CN(C)c1ccc(C2CC(=O)NC3=C2C(=O)CC(C)(C)C3)cc1 (centres undefined)	n	n	x	n	n	n
O=C(CNC(=O)c1cncc(Br)c1)Nc1ccc(F)c(F)c1F	n	n	n	n	n	n
COC(=O)c1ccc(OC(=O)c2cccs2)cc1	n	n	n	n	n	n
CCn1cc(/C=N/NC(=O)c2ccc(C#N)cc2F)c2ccccc21	n	n	n	n	n	n
Cc1nn(C)c(C(=O)N/N=C/c2cccnc2)c1Br	n	n	n	n	n	n
CCOc1cccc(/C=N/NC(=O)c2cccnc2)c1O	n	n	n	n	30.8	n
CC[C@@]1(C(=O)OC)N[C@H](CN(C)S(=O)(=O)c2ccc(C(C)(C)C)cc2)[C@@H]2C(=O)N(Cc3ccccc3)C(=O)[C@@H]21	n	n	x	n	n	n
